Key:
Experiment in all cases: log2 ratio of Biotin-Ahx-Ub-VS probe labelling (fragment/DMSO); higher = less target engagement (more negative = stronger competition), active = hit call of the paper (q ≤ 0.05, log2 ratio ≤ -1)
Conditions in all cases: compound concentration: 200 uM; treatment time: 3 h
USP34 = USP34 (UniProt Q70CQ2)
Outline: (§1)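 Fragment (200 µM) or vehicle was incubated for 3 h with triplicate HEK293T lysate samples of 495 µg, which were then treated with Biotin-Ahx-Ub-VS at 0.5 µM final for 1 h. Labelled DUBs were enriched on NeutrAvidin, digested with LysC and trypsin, and analysed by diaPASEF LC-MS/MS. Values are average log2 fragment/vehicle ratios from an unpaired t-test on global-median-normalised Spectronaut label-free quantities, using proteins with ≥2 unique peptides.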

USP36 = target: T1, USP36 (UniProt Q9P275)
T1 sequence (whole entry): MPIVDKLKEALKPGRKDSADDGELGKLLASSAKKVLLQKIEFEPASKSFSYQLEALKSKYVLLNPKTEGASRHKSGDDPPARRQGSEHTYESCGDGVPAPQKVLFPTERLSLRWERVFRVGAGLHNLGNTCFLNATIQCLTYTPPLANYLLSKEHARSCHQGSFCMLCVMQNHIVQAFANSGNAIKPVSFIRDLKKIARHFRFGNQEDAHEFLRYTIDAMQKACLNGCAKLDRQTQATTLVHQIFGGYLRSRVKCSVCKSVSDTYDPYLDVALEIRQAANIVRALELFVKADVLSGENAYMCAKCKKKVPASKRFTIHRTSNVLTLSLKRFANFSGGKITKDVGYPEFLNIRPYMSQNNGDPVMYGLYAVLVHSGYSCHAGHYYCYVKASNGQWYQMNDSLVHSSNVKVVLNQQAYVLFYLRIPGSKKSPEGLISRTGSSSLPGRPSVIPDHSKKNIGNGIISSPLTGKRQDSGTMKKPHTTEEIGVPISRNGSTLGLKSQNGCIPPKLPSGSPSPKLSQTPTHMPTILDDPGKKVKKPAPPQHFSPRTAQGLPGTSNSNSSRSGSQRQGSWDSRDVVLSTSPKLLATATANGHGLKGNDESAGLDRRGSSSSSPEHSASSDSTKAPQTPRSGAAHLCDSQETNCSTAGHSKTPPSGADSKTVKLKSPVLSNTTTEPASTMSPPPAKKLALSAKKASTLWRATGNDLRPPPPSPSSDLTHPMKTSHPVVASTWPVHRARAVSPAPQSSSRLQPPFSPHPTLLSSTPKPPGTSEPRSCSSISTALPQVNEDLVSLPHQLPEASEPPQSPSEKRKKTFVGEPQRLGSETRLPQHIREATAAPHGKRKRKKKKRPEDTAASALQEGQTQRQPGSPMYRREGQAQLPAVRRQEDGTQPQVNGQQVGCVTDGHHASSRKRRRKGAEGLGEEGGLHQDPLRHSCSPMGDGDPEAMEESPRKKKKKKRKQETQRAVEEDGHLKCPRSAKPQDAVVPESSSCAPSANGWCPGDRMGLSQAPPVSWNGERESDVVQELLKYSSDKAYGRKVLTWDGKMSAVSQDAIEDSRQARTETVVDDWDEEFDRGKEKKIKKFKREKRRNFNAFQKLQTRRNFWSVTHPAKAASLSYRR
Outline: as §1

USP38 = target: T2, USP38 (UniProt Q8NB14)
T2 sequence (whole entry): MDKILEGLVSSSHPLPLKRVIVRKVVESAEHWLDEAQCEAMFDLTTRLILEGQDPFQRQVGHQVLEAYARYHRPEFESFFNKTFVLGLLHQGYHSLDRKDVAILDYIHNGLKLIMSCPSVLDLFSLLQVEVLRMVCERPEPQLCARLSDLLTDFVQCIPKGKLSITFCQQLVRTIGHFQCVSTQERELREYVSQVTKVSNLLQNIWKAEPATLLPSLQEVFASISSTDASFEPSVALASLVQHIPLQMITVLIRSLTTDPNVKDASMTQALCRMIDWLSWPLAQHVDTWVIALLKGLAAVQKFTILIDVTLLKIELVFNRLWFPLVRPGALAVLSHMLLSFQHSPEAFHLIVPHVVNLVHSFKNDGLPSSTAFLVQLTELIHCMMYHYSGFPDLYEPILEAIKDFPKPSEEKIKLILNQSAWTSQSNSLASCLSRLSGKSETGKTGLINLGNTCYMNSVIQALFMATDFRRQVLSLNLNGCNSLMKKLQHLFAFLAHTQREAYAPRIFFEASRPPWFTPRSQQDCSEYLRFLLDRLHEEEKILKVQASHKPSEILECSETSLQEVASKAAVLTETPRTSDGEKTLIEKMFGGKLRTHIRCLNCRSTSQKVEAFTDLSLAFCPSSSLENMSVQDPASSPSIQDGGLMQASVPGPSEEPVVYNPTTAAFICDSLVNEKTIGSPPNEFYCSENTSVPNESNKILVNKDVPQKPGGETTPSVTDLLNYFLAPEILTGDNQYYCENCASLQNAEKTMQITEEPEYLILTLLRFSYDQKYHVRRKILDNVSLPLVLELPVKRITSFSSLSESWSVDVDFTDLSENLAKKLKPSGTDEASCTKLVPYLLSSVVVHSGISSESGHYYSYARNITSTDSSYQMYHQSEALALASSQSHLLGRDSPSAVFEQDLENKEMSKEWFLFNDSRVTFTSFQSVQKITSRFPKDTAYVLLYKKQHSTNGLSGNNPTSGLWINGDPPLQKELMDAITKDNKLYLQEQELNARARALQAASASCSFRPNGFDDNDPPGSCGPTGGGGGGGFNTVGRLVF
Outline: as §1

USP39 = target: T3, USP39 (UniProt Q53GS9)
T3 sequence (whole entry): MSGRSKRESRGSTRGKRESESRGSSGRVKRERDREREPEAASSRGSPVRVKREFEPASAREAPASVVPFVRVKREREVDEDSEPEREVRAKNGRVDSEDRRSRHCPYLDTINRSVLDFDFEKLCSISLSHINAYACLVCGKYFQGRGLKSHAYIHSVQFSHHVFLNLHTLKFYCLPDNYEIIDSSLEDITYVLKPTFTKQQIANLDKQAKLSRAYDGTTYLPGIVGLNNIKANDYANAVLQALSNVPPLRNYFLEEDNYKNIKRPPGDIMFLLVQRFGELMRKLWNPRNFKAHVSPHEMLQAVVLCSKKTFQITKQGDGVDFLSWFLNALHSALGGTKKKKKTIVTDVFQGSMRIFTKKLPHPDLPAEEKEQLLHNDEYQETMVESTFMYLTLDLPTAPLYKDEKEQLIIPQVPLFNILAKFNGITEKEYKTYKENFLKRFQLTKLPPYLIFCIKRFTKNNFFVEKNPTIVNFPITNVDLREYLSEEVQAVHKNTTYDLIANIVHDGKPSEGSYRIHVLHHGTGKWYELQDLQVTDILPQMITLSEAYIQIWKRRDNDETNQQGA
Outline: as §1

USP4 = target: T4, USP4 (UniProt Q13107)
T4 sequence (whole entry): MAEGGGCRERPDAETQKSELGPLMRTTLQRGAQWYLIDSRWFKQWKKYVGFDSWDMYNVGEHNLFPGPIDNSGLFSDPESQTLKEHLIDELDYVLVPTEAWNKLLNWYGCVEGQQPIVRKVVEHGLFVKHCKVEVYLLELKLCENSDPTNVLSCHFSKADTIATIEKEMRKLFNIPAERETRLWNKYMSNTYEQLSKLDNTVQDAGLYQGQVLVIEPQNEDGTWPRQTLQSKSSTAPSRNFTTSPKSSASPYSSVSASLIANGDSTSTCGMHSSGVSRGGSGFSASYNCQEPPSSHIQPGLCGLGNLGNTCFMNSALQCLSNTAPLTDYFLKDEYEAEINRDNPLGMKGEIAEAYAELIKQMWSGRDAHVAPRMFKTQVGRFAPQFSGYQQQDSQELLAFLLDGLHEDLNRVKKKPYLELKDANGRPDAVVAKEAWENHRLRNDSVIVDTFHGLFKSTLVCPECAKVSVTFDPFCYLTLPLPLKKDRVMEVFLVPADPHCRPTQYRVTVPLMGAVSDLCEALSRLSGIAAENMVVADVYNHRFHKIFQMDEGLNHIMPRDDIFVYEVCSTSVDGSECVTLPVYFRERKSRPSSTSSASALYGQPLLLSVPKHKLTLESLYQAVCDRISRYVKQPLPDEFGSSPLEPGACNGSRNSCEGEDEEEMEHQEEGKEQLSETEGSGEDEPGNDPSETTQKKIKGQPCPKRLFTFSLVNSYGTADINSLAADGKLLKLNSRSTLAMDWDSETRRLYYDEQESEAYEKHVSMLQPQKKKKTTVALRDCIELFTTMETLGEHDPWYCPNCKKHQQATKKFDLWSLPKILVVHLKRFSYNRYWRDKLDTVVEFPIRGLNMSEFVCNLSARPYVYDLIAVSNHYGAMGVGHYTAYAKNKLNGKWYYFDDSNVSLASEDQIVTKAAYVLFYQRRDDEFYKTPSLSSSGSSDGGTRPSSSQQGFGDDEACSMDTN
Outline: as §1

Measured: log2 ratio of Biotin-Ahx-Ub-VS probe labelling

Chain of USP34 (Q70CQ2 whole entry, the tested form may be a part): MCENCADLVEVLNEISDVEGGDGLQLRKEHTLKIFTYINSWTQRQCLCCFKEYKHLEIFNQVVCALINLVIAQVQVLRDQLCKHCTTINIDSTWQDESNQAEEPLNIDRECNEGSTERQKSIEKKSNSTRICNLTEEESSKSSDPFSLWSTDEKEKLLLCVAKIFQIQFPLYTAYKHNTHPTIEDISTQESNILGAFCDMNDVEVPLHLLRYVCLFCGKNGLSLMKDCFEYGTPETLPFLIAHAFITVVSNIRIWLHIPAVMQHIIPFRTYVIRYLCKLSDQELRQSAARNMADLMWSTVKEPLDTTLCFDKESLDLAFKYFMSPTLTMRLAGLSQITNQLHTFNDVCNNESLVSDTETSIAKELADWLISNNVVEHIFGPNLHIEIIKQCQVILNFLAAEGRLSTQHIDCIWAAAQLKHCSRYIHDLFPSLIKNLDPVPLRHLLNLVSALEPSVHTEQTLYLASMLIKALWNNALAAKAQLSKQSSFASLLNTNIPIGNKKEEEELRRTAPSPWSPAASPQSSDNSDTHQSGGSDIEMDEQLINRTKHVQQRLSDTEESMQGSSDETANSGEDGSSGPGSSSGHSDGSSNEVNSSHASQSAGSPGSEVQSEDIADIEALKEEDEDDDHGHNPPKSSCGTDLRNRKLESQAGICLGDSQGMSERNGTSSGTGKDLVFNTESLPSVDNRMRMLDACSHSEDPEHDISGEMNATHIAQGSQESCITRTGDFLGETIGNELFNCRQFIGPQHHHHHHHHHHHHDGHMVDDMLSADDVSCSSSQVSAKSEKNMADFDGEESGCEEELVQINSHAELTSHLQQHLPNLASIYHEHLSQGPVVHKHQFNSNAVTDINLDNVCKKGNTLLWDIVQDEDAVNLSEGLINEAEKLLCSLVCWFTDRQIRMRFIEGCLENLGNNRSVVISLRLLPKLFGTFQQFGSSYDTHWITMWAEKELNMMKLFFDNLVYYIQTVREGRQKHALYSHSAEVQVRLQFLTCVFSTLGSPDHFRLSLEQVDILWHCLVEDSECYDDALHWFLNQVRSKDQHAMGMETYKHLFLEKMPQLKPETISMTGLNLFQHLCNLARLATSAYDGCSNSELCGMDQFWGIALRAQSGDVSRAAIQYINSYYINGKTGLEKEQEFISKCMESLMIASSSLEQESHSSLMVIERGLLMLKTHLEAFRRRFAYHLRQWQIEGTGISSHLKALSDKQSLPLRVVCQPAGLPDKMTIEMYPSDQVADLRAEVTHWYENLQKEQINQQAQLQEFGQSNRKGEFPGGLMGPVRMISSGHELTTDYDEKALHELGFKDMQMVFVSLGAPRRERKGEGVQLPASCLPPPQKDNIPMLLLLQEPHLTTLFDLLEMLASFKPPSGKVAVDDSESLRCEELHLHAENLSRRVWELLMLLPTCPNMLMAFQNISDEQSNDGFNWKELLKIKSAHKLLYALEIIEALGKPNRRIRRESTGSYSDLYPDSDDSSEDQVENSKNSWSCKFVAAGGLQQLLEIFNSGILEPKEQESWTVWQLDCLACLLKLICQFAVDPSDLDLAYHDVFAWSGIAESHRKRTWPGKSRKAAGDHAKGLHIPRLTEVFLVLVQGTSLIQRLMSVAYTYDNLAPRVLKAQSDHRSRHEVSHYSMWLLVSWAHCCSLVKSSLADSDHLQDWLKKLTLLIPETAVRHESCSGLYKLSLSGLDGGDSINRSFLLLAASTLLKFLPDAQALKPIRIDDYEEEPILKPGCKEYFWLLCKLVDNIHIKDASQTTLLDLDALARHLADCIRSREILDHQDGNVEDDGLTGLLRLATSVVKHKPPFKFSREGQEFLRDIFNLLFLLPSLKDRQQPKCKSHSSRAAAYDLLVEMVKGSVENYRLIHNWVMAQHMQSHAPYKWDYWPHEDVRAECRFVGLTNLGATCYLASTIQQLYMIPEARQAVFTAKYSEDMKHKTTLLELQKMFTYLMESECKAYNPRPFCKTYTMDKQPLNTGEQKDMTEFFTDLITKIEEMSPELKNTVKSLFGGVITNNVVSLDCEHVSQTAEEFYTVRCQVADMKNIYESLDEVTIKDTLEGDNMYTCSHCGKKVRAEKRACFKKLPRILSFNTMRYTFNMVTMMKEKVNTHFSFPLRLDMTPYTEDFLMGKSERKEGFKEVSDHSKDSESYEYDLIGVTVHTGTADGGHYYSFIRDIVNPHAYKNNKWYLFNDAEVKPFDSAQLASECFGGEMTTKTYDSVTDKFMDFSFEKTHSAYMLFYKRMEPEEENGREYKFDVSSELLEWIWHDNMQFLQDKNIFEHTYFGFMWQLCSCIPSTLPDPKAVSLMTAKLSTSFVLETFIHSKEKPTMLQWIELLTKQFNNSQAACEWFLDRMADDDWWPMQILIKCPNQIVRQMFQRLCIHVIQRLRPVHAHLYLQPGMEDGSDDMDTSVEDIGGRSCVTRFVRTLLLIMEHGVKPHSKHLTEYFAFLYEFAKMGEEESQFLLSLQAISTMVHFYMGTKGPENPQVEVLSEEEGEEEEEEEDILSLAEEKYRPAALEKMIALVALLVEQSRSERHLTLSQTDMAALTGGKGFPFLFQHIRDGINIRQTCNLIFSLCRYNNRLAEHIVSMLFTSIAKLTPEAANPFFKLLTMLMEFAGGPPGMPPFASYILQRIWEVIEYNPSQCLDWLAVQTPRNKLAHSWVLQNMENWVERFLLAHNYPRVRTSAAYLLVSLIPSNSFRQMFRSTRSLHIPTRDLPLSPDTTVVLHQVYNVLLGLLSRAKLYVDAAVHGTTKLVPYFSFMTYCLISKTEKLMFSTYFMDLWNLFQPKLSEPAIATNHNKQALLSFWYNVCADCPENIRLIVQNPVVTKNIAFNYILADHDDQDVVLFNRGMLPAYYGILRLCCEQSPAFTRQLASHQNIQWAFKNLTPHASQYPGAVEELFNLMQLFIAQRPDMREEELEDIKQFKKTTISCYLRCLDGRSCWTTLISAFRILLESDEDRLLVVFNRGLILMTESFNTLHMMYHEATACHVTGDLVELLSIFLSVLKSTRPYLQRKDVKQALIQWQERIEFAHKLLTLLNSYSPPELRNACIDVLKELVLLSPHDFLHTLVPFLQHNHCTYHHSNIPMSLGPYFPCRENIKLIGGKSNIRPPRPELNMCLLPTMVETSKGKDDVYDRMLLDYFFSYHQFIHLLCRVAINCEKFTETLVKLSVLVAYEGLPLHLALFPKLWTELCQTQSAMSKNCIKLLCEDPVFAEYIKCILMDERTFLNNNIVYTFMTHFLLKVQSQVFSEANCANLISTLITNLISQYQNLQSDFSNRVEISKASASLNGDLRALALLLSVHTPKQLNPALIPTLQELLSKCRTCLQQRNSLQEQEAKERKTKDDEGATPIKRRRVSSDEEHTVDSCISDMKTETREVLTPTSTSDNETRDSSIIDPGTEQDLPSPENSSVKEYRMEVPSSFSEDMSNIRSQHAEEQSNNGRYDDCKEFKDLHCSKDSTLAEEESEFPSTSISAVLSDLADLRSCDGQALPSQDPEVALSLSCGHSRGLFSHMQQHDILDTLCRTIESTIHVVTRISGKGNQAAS

O=C(CCl)N1CCOC2(CCC2)C1
inactive: USP34 0.118 | USP36 0.102 | USP38 0.253 | USP39 0.11 | USP4 -0.266
